From the supplement of paper PMC11006884
About 6,500 targets were measured; listed, in parts, are those with a hit and a random draw of the rest. About 2% of all pairs of compound and target were hits. A number with no mark means an inactive call.

These targets were tested with COC(=O)C#Cc1ccccc1 [methyl 3-phenylpropiolate] (assay: log2 ratio of iodoacetamide-alkyne labeling of the cysteine site, DMSO over compound (competition); higher = stronger covalent engagement of the cysteine by the compound, active = 1 or more). Conditions: 500 µM; treatment time 1 h; system: HEK293T cell lysate.
In short: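 HEK293T lysate (2 mg/mL) was incubated with electrophile (500 µM) or vehicle for 1 h at ambient temperature and then with iodoacetamide alkyne for 1 h. Labelled proteins were clicked to sCIP-TMT reagents, pooled, digested, enriched on streptavidin and measured by Orbitrap Eclipse LC-MS/MS with FAIMS, with FragPipe quantification. The per-cysteine log2 competition ratio is mean control-channel reporter intensity over mean compound-channel reporter intensity. Across three replicates with duplicate channels, cysteines quantified in only one replicate were excluded.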

Chain of UniProt Q14247 (Q14247 whole entry, looked up): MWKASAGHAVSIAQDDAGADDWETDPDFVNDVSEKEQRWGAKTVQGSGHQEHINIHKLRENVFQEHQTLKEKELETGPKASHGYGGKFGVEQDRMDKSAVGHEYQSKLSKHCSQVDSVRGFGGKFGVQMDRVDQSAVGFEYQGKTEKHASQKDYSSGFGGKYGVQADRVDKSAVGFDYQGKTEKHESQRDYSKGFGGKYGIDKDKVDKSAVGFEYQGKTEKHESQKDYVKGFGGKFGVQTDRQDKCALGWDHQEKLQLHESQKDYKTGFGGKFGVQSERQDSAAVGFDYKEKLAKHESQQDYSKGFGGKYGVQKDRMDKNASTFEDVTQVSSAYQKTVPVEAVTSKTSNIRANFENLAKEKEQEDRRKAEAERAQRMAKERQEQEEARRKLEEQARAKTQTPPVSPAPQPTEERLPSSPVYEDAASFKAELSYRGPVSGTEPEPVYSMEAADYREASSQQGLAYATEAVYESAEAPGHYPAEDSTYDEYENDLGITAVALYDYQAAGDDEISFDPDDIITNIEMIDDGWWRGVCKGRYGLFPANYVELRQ
Chain of UniProt Q06265 (Q06265 whole entry): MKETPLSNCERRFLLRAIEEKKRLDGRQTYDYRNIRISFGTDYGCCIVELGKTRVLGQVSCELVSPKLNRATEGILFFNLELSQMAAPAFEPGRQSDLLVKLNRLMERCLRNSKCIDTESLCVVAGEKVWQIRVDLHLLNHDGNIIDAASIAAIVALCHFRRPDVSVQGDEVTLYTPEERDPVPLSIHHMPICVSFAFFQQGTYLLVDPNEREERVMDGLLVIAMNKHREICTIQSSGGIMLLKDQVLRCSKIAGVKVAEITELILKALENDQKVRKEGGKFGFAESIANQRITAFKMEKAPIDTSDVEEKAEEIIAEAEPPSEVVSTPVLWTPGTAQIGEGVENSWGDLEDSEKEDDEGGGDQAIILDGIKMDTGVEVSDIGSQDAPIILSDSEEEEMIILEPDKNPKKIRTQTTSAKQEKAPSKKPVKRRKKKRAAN
Chain of UniProt P52732 (P52732 whole entry, looked up): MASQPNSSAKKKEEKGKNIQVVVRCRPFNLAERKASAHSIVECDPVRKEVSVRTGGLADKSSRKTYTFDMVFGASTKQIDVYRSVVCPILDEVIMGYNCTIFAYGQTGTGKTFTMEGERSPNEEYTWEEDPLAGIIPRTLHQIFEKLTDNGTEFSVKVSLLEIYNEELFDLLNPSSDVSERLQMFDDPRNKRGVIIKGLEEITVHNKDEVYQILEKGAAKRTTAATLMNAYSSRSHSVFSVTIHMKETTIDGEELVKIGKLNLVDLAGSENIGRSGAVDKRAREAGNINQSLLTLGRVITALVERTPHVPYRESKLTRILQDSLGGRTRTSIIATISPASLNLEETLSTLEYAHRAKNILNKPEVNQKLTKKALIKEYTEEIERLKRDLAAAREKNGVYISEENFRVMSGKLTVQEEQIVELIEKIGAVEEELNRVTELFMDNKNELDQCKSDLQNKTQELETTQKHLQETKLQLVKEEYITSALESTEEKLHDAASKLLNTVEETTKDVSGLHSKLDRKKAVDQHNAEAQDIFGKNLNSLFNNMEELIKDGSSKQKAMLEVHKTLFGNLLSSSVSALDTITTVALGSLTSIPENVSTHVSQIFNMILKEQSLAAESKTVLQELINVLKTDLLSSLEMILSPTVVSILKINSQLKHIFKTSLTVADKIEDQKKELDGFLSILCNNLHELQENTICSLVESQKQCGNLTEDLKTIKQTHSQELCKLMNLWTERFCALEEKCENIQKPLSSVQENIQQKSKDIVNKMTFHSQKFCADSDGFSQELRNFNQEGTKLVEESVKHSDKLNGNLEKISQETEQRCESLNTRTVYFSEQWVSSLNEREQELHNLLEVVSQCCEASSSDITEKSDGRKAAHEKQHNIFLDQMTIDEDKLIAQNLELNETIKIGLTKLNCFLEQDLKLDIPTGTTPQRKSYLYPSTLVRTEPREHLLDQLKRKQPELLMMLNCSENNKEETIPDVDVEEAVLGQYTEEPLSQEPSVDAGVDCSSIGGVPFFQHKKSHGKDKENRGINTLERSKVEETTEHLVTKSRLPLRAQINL
Chain of UniProt Q13813 (Q13813 whole entry, looked up): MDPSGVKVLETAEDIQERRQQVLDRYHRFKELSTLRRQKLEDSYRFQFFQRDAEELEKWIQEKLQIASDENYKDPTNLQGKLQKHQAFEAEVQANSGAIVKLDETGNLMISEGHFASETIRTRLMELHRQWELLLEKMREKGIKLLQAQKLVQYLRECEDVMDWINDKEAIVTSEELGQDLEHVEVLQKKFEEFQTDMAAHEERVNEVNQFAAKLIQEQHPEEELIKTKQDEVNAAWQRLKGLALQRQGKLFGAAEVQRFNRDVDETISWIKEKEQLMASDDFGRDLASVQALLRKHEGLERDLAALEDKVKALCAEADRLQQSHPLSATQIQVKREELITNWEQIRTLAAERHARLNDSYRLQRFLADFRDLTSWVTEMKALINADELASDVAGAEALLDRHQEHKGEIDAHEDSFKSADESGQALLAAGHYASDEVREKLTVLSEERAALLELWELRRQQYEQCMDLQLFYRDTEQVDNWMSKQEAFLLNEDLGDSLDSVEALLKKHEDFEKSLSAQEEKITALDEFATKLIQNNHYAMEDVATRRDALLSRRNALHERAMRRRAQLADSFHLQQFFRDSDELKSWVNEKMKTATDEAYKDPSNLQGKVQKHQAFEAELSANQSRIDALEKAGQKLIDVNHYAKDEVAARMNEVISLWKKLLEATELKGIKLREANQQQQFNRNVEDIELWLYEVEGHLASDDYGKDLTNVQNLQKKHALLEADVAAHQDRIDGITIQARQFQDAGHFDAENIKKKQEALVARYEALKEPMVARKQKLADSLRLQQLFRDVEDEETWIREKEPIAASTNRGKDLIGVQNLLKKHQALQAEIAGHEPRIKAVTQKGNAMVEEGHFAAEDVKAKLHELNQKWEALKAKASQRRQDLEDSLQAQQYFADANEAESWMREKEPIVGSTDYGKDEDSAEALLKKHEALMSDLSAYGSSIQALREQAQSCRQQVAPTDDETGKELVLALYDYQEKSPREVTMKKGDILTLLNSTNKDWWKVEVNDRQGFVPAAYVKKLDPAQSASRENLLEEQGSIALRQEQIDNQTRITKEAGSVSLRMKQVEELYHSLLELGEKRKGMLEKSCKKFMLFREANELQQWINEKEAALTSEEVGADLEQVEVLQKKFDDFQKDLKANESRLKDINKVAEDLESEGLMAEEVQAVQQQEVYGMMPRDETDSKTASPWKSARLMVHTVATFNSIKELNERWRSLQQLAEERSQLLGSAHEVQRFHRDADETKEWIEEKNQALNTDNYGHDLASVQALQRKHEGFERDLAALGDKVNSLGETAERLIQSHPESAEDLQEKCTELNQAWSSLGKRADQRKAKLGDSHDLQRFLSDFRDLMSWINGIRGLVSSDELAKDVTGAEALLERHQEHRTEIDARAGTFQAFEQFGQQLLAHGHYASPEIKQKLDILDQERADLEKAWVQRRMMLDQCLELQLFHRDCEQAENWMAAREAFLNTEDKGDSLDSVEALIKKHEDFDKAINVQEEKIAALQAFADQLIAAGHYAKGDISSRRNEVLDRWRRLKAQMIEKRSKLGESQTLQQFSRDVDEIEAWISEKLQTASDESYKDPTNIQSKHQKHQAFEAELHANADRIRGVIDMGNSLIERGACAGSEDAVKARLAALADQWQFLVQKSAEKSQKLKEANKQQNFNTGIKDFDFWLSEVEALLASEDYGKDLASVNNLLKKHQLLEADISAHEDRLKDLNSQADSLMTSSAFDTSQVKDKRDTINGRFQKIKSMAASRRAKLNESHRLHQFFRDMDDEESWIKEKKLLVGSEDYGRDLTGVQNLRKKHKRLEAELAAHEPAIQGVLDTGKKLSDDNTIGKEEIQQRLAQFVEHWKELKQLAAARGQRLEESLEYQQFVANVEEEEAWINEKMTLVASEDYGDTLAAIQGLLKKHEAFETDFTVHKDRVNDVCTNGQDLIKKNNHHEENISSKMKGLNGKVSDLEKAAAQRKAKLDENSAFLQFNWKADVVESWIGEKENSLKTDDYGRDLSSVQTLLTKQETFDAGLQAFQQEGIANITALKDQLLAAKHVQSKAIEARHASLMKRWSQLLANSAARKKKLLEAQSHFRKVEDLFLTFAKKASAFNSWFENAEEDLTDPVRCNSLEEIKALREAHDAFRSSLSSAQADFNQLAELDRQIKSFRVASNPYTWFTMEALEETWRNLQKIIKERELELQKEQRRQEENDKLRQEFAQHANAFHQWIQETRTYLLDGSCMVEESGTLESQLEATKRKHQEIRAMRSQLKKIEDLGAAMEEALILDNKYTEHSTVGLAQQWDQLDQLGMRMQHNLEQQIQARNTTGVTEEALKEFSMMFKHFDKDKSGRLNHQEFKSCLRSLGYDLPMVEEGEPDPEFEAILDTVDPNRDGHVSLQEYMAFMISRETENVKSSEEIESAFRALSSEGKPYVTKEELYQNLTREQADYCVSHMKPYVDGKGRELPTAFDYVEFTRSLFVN
Chain of UniProt Q49AR2 (Q49AR2 whole entry): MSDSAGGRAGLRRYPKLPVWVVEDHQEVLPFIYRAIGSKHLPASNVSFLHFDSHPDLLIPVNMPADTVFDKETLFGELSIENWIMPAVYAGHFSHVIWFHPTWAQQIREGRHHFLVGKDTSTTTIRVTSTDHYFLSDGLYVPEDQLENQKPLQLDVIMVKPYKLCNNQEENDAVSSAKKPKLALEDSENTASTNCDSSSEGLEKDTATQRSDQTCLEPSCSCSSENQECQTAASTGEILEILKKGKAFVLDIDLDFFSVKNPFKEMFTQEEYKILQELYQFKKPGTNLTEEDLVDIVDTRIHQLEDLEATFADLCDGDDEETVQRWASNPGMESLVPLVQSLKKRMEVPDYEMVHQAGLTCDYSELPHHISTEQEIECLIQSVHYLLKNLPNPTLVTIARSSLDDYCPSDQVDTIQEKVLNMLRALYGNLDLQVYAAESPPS

Target	log2 ratio of iodoacetamide-alkyne labeling
ESPL1 C1369 (UniProt Q14674)	0.218
EXOSC9 C9 (UniProt Q06265)	0.307
UniProt P62244_C72	0.177
KIF14 C442 (UniProt Q15058)	0.0677
IAH1 C4 (UniProt Q2TAA2)	2.43 (active)
KIF23 C42 (UniProt Q02241)	0.234
PPP2R5D C17 (UniProt Q14738)	0.818
SF3A3 C103 (UniProt Q12874)	0.188
HNRNPUL2 C308 (UniProt Q1KMD3)	0.826
BMS1 C725 (UniProt Q14692)	1.27 (active)
ILK C346 (UniProt Q13418)	1.8 (active)
TTLL12 C612 (UniProt Q14166)	0.0779
AKAP12 C1407 (UniProt Q02952)	1.16 (active)
C5orf22 C195 (UniProt Q49AR2)	0.458
UniProt P62280_C60	2.21 (active)
R3HDM1 C304 (UniProt Q15032)	0.1
MDC1 C128 (UniProt Q14676)	0.14
UniProt Q02040_C549	1.74 (active)

Target	log2 ratio of iodoacetamide-alkyne labeling
MAP7D1 C361 (UniProt Q3KQU3)	1.65 (active)
CTTN C112 (UniProt Q14247)	0.88
AARS2 C750 (UniProt Q5JTZ9)	0.846
NUP98 C1027 (UniProt P52948)	0.378
MDC1 C1742 (UniProt Q14676)	0.0644
NUMA1 C658 (UniProt Q14980)	-0.0504
ACOX1 C199 (UniProt Q15067)	0.0457
MRPS11 C186 (UniProt P82912)	0.527
SPTAN1 C1930 (UniProt Q13813)	0.167
UniProt Q15042_C335	0.153
PCM1 C957 (UniProt Q15154)	2.43 (active)
COASY C140 (UniProt Q13057)	1.16 (active)
KIF11 C450 (UniProt P52732)	0.0207
AKAP12 C1399 (UniProt Q02952)	1.16 (active)
ACTR3 C235 (UniProt P61158)	1.28 (active)
UniProt Q15365_C194	1.08 (active)
MAP7D1 C373 (UniProt Q3KQU3)	0.815
AKIRIN2 C3 (UniProt Q53H80)	1.11 (active)
